Measured values: PubChem BioAssay
Active and inactive are the calls of the source.

Legend:
[1] = optical density shifts of acrAB sulA E. coli – strain DRC41, OD650, 48 h, E. coli filamentation inducer project, primary screen (AID 1152); details: higher = more signal, called active from +8 up or from −8 down;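 note: E. coli MC1000 strain DRC41 lacking acrAB efflux pump and sulA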
[2] = probe aLefty1 binding on compound microarray – biochemical, small-molecule microarray, 635/667 nm fluorescence, primary screen (AID 1153); details: higher = more signal;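 note: score merges spot fluorescence with signal-to-noise ratio from the scanned slide images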
[3] = plasmodial surface anion channel blockers, osmotic lysis – cell-based, P. falciparum Indochina, OD700, 1 h, primary screen (AID 1154); details: P. falciparum Indochina infected RBC osmotic lysis, higher = more signal, called active from +8 up or from −8 down
[4] = plasmodial surface anion channel blockers, osmotic lysis – cell-based, P. falciparum Indochina, OD700, 2 h, primary screen (AID 1155);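 note: lysis reports solute entry through the parasite surface anion channel PSAC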; details: P. falciparum Indochina infected erythrocytes, higher = more signal, called active from +8 up or from −8 down
[5] = changes in parasitized red cell lysis, either direction – P. falciparum Indochina, OD700, 3 h, PSAC antagonist project, primary screen (AID 1156); details: P. falciparum-infected erythrocytes, osmotic lysis, higher = more signal, called active from +8 up or from −8 down
[6] = plasmodial surface anion channel blockers, osmotic lysis – cell-based, P. falciparum Indochina, OD700, 18 h, primary screen (AID 1157); details: P. falciparum Indochina infected erythrocytes, osmotic lysis OD700, 18 h; higher = more signal, called active from +8 up or from −8 down
[7] = S6 kinase pathway phospho-S6 level changes – cell-based, A549, cytoblot, luminescence, serum-stimulated, primary screen (AID 1158); details: 5 h, higher = more signal;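 note: serum-stimulated A549 lung adenocarcinoma cells; signal is phosphorylated S6 detected by cytoblot immunostaining with HRP secondary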
[8] = molecular target: NADPH oxidase 2 (Homo sapiens) (UniProt P04839); assay: compounds shifting NOX2 Amplex Red fluorescence – cell-based, HEK293-NOX2, PMA-stimulated, NOX inhibitor project, primary screen (AID 1159); details: 45 min, higher = more signal, called active from +8 up or from −8 down; note: test concentration not given here
[9] = molecular target: NADPH oxidase 4 (Homo sapiens) (UniProt Q9NPH5); assay: compounds shifting NOX4 Amplex Red fluorescence – cell-based, HEK293-NOX4, tetracycline-induced, NOX inhibitor project, primary screen (AID 1160); details: HEK293-NOX4, Amplex Red H2O2 fluorescence, 45 min; higher = more signal, called active from +8 up or from −8 down
[10] = molecular target: NADPH oxidase 5 (Homo sapiens) (UniProt Q96PH1); assay: compounds shifting NOX5 Amplex Red fluorescence – cell-based, HEK293-NOX5, NOX inhibitor project, primary screen (AID 1161); details: HEK293-NOX5, ionomycin, 45 min, higher = more signal
Chain of NADPH oxidase 5 (Homo sapiens) (Q96PH1 whole entry, looked up): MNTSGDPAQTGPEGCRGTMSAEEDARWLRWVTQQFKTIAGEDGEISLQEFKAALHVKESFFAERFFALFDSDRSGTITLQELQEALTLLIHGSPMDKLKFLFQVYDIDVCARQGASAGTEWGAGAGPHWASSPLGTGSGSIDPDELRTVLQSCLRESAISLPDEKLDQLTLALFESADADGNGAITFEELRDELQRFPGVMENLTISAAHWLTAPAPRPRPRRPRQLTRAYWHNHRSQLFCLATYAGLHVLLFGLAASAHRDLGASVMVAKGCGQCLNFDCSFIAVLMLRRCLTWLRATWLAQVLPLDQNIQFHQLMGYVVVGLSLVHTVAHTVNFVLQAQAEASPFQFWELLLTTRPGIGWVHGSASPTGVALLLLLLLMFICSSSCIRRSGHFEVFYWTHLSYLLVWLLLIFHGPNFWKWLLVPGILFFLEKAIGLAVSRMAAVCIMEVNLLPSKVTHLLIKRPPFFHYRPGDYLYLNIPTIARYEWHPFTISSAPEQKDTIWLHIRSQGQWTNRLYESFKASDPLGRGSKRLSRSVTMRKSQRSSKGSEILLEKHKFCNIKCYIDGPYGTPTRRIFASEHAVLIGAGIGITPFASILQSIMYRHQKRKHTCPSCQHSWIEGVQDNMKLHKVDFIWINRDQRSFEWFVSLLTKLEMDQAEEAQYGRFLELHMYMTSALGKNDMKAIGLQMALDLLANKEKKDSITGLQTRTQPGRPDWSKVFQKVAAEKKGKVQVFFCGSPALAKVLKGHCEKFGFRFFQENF

Chain of NADPH oxidase 2 (Homo sapiens) (P04839 whole entry, looked up): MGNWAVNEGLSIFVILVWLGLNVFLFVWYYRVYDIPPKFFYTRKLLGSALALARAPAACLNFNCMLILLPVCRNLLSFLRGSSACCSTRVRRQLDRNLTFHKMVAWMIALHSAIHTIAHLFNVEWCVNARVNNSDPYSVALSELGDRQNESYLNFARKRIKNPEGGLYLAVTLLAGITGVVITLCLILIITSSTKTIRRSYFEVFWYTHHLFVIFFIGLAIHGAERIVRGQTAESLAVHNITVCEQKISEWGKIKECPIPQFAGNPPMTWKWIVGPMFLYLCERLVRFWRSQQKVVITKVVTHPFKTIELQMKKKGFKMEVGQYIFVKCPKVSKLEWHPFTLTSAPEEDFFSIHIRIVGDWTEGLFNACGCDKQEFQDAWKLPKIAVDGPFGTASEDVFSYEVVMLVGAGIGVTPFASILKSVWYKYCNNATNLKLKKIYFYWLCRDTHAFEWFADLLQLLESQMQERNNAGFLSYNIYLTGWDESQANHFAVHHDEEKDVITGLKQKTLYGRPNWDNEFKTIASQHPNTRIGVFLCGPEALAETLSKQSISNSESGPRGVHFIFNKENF
Chain of NADPH oxidase 4 (Homo sapiens) (Q9NPH5 whole entry, looked up): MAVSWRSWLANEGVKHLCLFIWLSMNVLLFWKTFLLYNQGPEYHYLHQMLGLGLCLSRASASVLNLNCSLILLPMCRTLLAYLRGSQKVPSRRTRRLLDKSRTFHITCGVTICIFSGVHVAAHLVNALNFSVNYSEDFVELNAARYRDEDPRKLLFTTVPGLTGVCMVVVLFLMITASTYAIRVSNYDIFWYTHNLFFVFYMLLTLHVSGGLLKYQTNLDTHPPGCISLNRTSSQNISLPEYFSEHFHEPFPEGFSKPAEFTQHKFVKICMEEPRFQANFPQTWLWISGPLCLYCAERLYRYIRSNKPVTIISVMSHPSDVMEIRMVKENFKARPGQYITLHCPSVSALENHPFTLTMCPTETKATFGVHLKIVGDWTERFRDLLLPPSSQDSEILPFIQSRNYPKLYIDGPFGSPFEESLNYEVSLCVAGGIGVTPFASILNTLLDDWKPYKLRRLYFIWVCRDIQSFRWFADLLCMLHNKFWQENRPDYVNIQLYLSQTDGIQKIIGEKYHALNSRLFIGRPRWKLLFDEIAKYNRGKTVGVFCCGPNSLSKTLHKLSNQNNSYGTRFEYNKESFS

Structure (SMILES) | z-score [1] | composite z-score [2] | z-score [3] | z-score [4] | z-score [5] | z-score [6] | z-score [7] | z-score [8] | z-score [9] | z-score [10]
C=C(CCCC)/C(=C/C[C@@H](OC(C)=O)c1cccc(OCCO)c1)c1cc(C(=O)OC)ccc1OC | 0.198 (inactive) | -0.0969 | 17.4 (active) | 3.45 (inactive) | 1.42 (inactive) | 1.02 (inactive) | 0.0322 | -2.13 (inactive) | -1.16 (inactive) | -1.88
[N-]=[N+]=Nc1ccccc1C[C@]1(C(N)=O)COC(c2ccc(OCCCO)cc2)=N1 | -0.142 (inactive) | 0.146 | 24.7 (active) | 9.16 (active) | 1.56 (inactive) | 0.0294 (inactive) | 1.84 | -2.14 (inactive) | -1.48 (inactive) | -2.48
COc1ccc(CCNC(=O)[C@@H]2c3ccccc3C(=O)N(Cc3cc(F)cc(C(F)(F)F)c3)[C@H]2c2ccc(CO)cc2)cc1 | 0.799 (inactive) | 0.659 | 3.5 (inactive) | 0.69 (inactive) | 0.563 (inactive) | 0.0614 (inactive) | -0.155 | -2.4 (inactive) | -0.0983 (inactive) | -2.21
COc1ccc([Si](C)(C)[C@H]2[C@H](CC(=O)N3CCC[C@H]3CO)O[C@@]3(C(=O)N(Cc4cccc(N5CCCCC5=O)c4)c4ccccc43)[C@@H]2C)cc1 | 0.499 (inactive) | 0.0799 | 4.11 (inactive) | 0.57 (inactive) | 0.318 (inactive) | 0.525 (inactive) | -0.438 | 1.45 (inactive) | 1.44 (inactive) | 4.92
COC(=O)C(CC#Cc1ccc2c(c1)[C@]1(C(=O)N2)[C@H](C(N)=O)[C@H]2C(=O)O[C@H](c3ccccc3)[C@H](c3ccccc3)N2[C@@H]1c1ccccc1OCCO)C(=O)OC | 0.879 (inactive) | 0.0622 | 14.2 (active) | 3.83 (inactive) | 1.02 (inactive) | 1.47 (inactive) | -0.127 | 1.9 (inactive) | 0.723 (inactive) | 0.904
COC(=O)[C@H]1N=C(c2ccc(OCCCO)cc2)O[C@H]1c1ccccc1N=[N+]=[N-] | -0.33 (inactive) | 0.527 | 29.3 (active) | 24.7 (active) | 2.2 (inactive) | 4.48 (inactive) | 0.352 | -1.69 (inactive) | -0.0764 (inactive) | -2.1
C[C@@]1([C@@H](NS(=O)(=O)c2cccc3cccnc23)c2ccc(-c3ccccc3)cc2)C[C@H]1C1CCCCC1 | -2.47 (inactive) | 1.31 | 0.668 (inactive) | 0.367 (inactive) | 1.39 (inactive) | 0.691 (inactive) | -0.79 | 0.168 (inactive) | -0.61 (inactive) | -1.99
O=C1C2C=CC(C(O)C3CC=CCC3)N(Nc3ccc([N+](=O)[O-])cc3)C2C(=O)N1c1ccccc1 (stereo not given) | -0.852 (inactive) | 0.908 | 24.8 (active) | 5.02 (inactive) | 4 (inactive) | 1.2 (inactive) | -0.837 | -1.03 (inactive) | -3.02 (inactive) | -3.26
COc1ccc(C(=O)Nc2ccc(CN3C(=O)[C@]4(O[C@H](CC(=O)N(CCO)Cc5ccccc5)[C@@H]([Si](C)(C)c5ccc(OC)cc5)[C@@H]4C)c4ccccc43)cc2)cc1 | 0.863 (inactive) | -0.142 | 4.94 (inactive) | 1.89 (inactive) | 0.439 (inactive) | 1.02 (inactive) | 0.383 | 0.658 (inactive) | 0.801 (inactive) | 3.23
C=CCNC(=O)[C@H]1[C@@H]2C(=O)O[C@@H](c3ccccc3)[C@@H](c3ccccc3)N2[C@@H](c2ccc(OCCO)cc2)[C@]12C(=O)N(C(=O)OCCOC)c1ccc(C#CCC(C(=O)OC)C(=O)OC)cc12 | -0.335 (inactive) | 0.123 | 4.28 (inactive) | 1.28 (inactive) | 0.743 (inactive) | 0.656 (inactive) | -0.116 | 1.64 (inactive) | 0.791 (inactive) | 0.621
C=CCC(OC(C)=O)[C@@H]1[C@@H](N(Cc2ccc(-c3ccccc3)cc2)C(=O)Cc2ccc(OC)cc2)c2cc(OCCCO)ccc2N1C(=O)Cc1ccc(OC)cc1 (stereo not given in full) | -0.92 (inactive) | 0.299 | 3.76 (inactive) | -0.313 (inactive) | 0.167 (inactive) | 0.141 (inactive) | 0.518 | -3.55 (inactive) | 0.194 (inactive) | -0.0291
Cc1ccc(S[C@]2(C(=O)NCCN3CCOCC3)CC(=O)N(C(C)C)[C@@H]2c2ccc(CO)cc2I)cc1 | 3.66 (inactive) | 0.11 | 7.56 (inactive) | 0.308 (inactive) | 0.651 (inactive) | -0.511 (inactive) | 1.86 | -0.491 (inactive) | -1.24 (inactive) | 1.07
CCOC(=O)C[C@H]1[C@H](OC(=O)c2ccccc2-c2ccccc2)[C@@H](NC(=O)CC(C)C)c2cc(OCCCO)ccc2N1C(=O)c1ccccc1 | 0.822 (inactive) | 0.0816 | 0.0883 (inactive) | -1.7 (inactive) | -1.27 (inactive) | -2.84 (inactive) | 1.47 | 0.924 (inactive) | 0.899 (inactive) | -1.19
